This passage reports growth results from PubChem BioAssay (NCI).

Common to all, as to experiment: NCI-60 one-dose screen, 48 h (100 = growth as untreated, 0 = no growth, -100 = all killed)
One experiment concerns NCI-H23 lung. The settings on record: 10 µM unless noted.
A further experiment relates to NCI-H322M lung. The settings on record: 10 µM unless noted.
In the next experiment the test system is HOP-62 NSCLC. To be noted: 10 µM unless noted.
The next experiment relates to NCI-H460 lung. The settings on record: 10 µM unless noted.
The subject of the next experiment is HOP-92 NSCLC. To be noted: 10 µM unless noted.
In the next experiment the test system is NCI-H522 lung. The settings on record: 10 µM.
Another experiment concerns A549/ATCC NSCLC. To be noted: 10 µM unless noted.
In a further experiment the test system is 786-0 renal. To be noted: 10 µM unless noted.
Another experiment relates to COLO 205 colon. The settings on record: 10 µM unless noted.

The panel holds about 83,000 compounds, 20% with a hit somewhere; the sample as a whole holds those more often.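 Growth was measured after 48 h exposure to one concentration of compound in 96-well plates. Values under 10 count as active.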 A number with no mark means an inactive call. Calls of active or inactive are those of the source.

In the case of `O=C(NCc1ccc(F)cc1)C1CN(c2ccc(Cl)cc2)N(c2ccc(Cl)cc2)C1=O` (stereo unspecified), the growth is 78.8% in the experiment on NCI-H23 lung; 93.1% in the experiment with NCI-H322M lung; 60.5% in the experiment on HOP-62 NSCLC; 48% with NCI-H460 lung; 91.1% with HOP-92 NSCLC; 52.5% in the experiment on NCI-H522 lung. For the same compound, the growth was 48.8% in the experiment with A549/ATCC NSCLC and 79.1% with 786-0 renal.
In the case of `O=C1C(OCCOc2ccccc2)=C(OCCOc2ccccc2)C(=O)c2ccccc21`, the growth with NCI-H23 lung is 16.3%; in the experiment with NCI-H322M lung, 60.3%; in the experiment with HOP-62 NSCLC, 56.4%; in the experiment on NCI-H460 lung, -26% (active); in the experiment with HOP-92 NSCLC it was 102%; with A549/ATCC NSCLC it was 17.4%. Further, the growth with 786-0 renal was 100%; with COLO 205 colon, 102%.
Take `Cc1ccc(N=c2nc3sc4c(C)ccc(C)c4n3c(N)c2C#N)cc1`: the growth in the experiment with NCI-H23 lung is 90.2%; with NCI-H322M lung, 113%; with HOP-62 NSCLC, 101%; in the experiment with NCI-H460 lung it was 105%; with HOP-92 NSCLC, 76.6%; with A549/ATCC NSCLC it was 100%. The growth in the experiment on 786-0 renal is 101%; in the experiment on COLO 205 colon it was 108%.
Regarding `O=C(c1cnn2c1NC(c1ccc(F)cc1)C2)N1CCCCC1` (stereo unspecified), the growth in the experiment with NCI-H23 lung is 105%; in the experiment with NCI-H322M lung, 112%; in the experiment on HOP-62 NSCLC, 92.1%; with NCI-H460 lung, 105%; in the experiment on HOP-92 NSCLC, 97%; with NCI-H522 lung, 93.3%. For the same compound, the growth in the experiment with A549/ATCC NSCLC is 98.2%; in the experiment on 786-0 renal it was 106%.
As for `O=S(=O)(Nc1ccc(Cl)c(Cl)c1)c1ccc(-c2cnc(C3CC3)o2)cc1`, the growth in the experiment with NCI-H23 lung is 39.6%; in the experiment on NCI-H322M lung, 40.7%; in the experiment on HOP-62 NSCLC, 24%; in the experiment on NCI-H460 lung, 4.29% (active); in the experiment with HOP-92 NSCLC, 48%; in the experiment with NCI-H522 lung, 6.78% (active). Also, the figures for the growth in the experiment with A549/ATCC NSCLC and in the experiment with 786-0 renal were 25.5% and 46.3%, respectively.
For the compound `COc1cc(/C=N/NC(=O)c2cnn3c2NC(c2ccccc2)C3)cc(OC)c1OC` (stereo unspecified), the growth with NCI-H23 lung is 102%; with NCI-H322M lung, 84%; with HOP-62 NSCLC it was 71.2%; in the experiment on NCI-H460 lung, 26.7%; in the experiment on HOP-92 NSCLC, 76%; in the experiment on A549/ATCC NSCLC it was 64.8%. Besides, in the experiment with 786-0 renal, the growth is 88%.
For the compound `COc1ccc(-c2nc3sc(C)nn3c2-c2nc3cc(C)c(C)cc3[nH]2)cc1`, the growth with NCI-H23 lung was 93.9%; with NCI-H322M lung, 99.4%; in the experiment with HOP-62 NSCLC it was 91.8%; in the experiment on NCI-H460 lung, 99.9%; in the experiment on HOP-92 NSCLC, 87.9%; in the experiment on A549/ATCC NSCLC, 96.3%. Moreover, the growth is 98.4% with 786-0 renal and 115% in the experiment on COLO 205 colon.
`O=C1/C(=C/c2ccc([N+](=O)[O-])cc2)Oc2ccc(O)cc21`: the growth in the experiment on NCI-H23 lung was 75.8%; in the experiment on NCI-H322M lung, 106%; in the experiment on HOP-62 NSCLC it was 50.6%; in the experiment with NCI-H460 lung, 40.9%; in the experiment on HOP-92 NSCLC it was 93.7%; in the experiment on NCI-H522 lung it was 75.4%. The figures for the growth with A549/ATCC NSCLC and in the experiment on 786-0 renal were 70.8% and 96%, respectively.
`COCCOC1=C(Cl)C(=O)c2ccccc2C1=O`: the growth was 29% in the experiment on NCI-H23 lung; 95.6% in the experiment on NCI-H322M lung; 45.5% in the experiment with HOP-62 NSCLC; 14.3% with NCI-H460 lung; -17.3% (active) in the experiment on HOP-92 NSCLC; 21.6% in the experiment on A549/ATCC NSCLC. In addition, the growth in the experiment with 786-0 renal was 81.8%; with COLO 205 colon it was 35.4%.
For `Cc1cc(=O)oc2c1ccc1oc(C(=O)c3ccccc3)c(C)c12`, the growth in the experiment on NCI-H23 lung was 82.1%; with NCI-H322M lung it was 112%; with HOP-62 NSCLC, 115%; with NCI-H460 lung, 85%; with HOP-92 NSCLC, 105%; in the experiment on A549/ATCC NSCLC, 93.8%. Also, the growth was 99.5% with 786-0 renal and 93.5% in the experiment with COLO 205 colon.
On to `O=c1[nH]c(-c2ccncc2)nc2sc3c(c12)CCCCCC3`, for which the growth in the experiment on NCI-H23 lung is 88.5%; in the experiment with NCI-H322M lung, 59.4%; in the experiment on HOP-62 NSCLC it was 52.2%; in the experiment with NCI-H460 lung, 30.4%; in the experiment on HOP-92 NSCLC it was -25.1% (active); with A549/ATCC NSCLC, 43.7%. Moreover, the results for the growth in the experiment with 786-0 renal and in the experiment on COLO 205 colon were 80.4% and 106%, respectively.
Turning to `COC(=O)c1c2c(c(C)[n+]([O-])c1C)C(=O)C=C(NCc1ccc(F)cc1)C2=O`, the growth with NCI-H23 lung is -46.2% (active); with NCI-H322M lung it was -6.43% (active); with HOP-62 NSCLC, -6.11% (active); in the experiment with NCI-H460 lung it was -0.65% (active); in the experiment on HOP-92 NSCLC it was -41.1% (active); in the experiment on NCI-H522 lung, -15.1% (active). For the same compound, the growth with A549/ATCC NSCLC is -22.7% (active); in the experiment on 786-0 renal, 5.86% (active).
On to `COc1cc(-c2nc(SC(C)C)nc(Nc3cccc(C)c3)c2C#N)cc(OC)c1OC`, for which the growth is 103% in the experiment with NCI-H23 lung; 107% in the experiment on NCI-H322M lung; 103% with HOP-62 NSCLC; 108% in the experiment on NCI-H460 lung; 106% in the experiment on HOP-92 NSCLC; 91% in the experiment on A549/ATCC NSCLC. For the same compound, the growth in the experiment on 786-0 renal and with COLO 205 colon was 109% in each case.
As for `Cc1ccc2nc(NC(=O)CSC(=S)N3CCN(Cc4ccccc4)CC3)sc2c1`, the growth was 1.13% (active) in the experiment with NCI-H23 lung; -71.8% (active) in the experiment on NCI-H322M lung; -59.1% (active) with HOP-62 NSCLC; -70.9% (active) in the experiment on NCI-H460 lung; -55.4% (active) in the experiment with HOP-92 NSCLC; 1.71% (active) in the experiment with A549/ATCC NSCLC. For the same compound, the growth in the experiment on 786-0 renal was -21.1% (active); with COLO 205 colon it was -63.3% (active).
As for `Cc1ccc(S(=O)(=O)N2CCc3ccc(O)c4c3C2CCc2ccccc2-4)cc1` (stereo unspecified), the growth is 95.9% in the experiment on NCI-H23 lung; 99.1% with NCI-H322M lung; 106% in the experiment on HOP-62 NSCLC; 108% with NCI-H460 lung; 116% in the experiment on HOP-92 NSCLC; 82.4% with NCI-H522 lung. For the same compound, the values for the growth in the experiment on A549/ATCC NSCLC and in the experiment on 786-0 renal were 102% and 100%, respectively.
For `O=C(N/N=C(\CS(=O)(=O)c1ccccc1)c1cc2ccccc2oc1=O)c1ccccc1`, the growth in the experiment on NCI-H23 lung is 97.9%; in the experiment on NCI-H322M lung, 107%; in the experiment on HOP-62 NSCLC, 117%; in the experiment with NCI-H460 lung it was 101%; in the experiment on HOP-92 NSCLC, 117%; in the experiment on A549/ATCC NSCLC, 93.1%. Further, the growth with 786-0 renal was 106%.
